The whole screen tested about 53,000 compounds, of which about 900 (1.7%) showed an effect of 50% or more. The list comes from a sample in which strong results are over-represented; it also holds similar structures and randomly drawn compounds.
tested on: Mycobacterium tuberculosis; assay: Cornell - Phenotypic assay to identify agents that inhibit growth of Mycobacterium tuberculosis; assay type: functional; parameters: scale not given: direction of the effect not stated beside the values; conditions: 10 mM as filed; unlikely as a test dose

Row | SMILES | Percent Effect [%]
1 | CSCCC(=O)N1CCCC(c2ncc[nH]2)C1 (centres undefined) | 7.779
2 | CC(NCc1cc(F)ccc1F)c1ccc(OCC(=O)NC2CC2)cc1 (centres undefined) | -52.24
3 | CNc1oc(-c2ccc(OC)c(S(=O)(=O)N3CCCC3)c2)nc1C#N | 17.45
4 | O=C(c1ccc[nH]1)N(Cc1ccc(O)cc1)CC1CC1 | 43.3
5 | Cc1c(C(=O)NC(C)C(C)C)nnn1-c1cccc2c1CCN(C)C2 (centres undefined) | 4.546
6 | CCc1ccccc1NC(=O)c1cnn(C)c1C | 25.28
7 | CC(C)N(C)S(=O)(=O)N(C)Cc1ccc2c(c1)OCO2 | -6.095
8 | COCCNC(=O)c1ccc2ccc(N3CCN(CC4CC4)CC3)n2c1 | -16.88
9 | CCOC(=O)Cn1nnnc1-c1ccccc1 | 99.52
10 | CNc1cncc(C2CCCN2C(=O)CCn2ccnc2)n1 (centres undefined) | -11.08
11 | OC1(CN2CCCC(Cn3cncn3)C2)CCCCC1 (centres undefined) | 2.144
12 | Cc1ccc(S(=O)(=O)c2ncccc2CN2CCCC2)cc1 | -5.255
13 | Cc1nsc(NCCNS(=O)(=O)c2ccccc2)n1 | 22.52
14 | COc1cc(CNCc2c(C)nn(C)c2N(C)C)ccc1C | 13.2
15 | Cc1csc2nc3n(c(=O)c12)CCN(Cc1c[nH]cn1)CC3.Cl | -9.915
16 | COc1cc(OC)cc(-c2noc(CC(N)c3ccccc3)n2)c1 (centres undefined) | 63.98
17 | Cn1ncc2ccc(C3CCCN(Cc4cccs4)C3)nc21 (centres undefined) | -1.871
18 | CN1CC(=O)c2sc(NCCc3ccccc3)nc2C1 | -47.63
19 | CN1CCN(c2nc(O)cc(Cc3ccccc3F)n2)CC1 | 10.81
20 | CCc1cc(NCCN2CCNC2=O)n2nccc2n1 | -6.964
21 | CCOc1cc(CN(C)CCCC#N)ccc1OC(F)F | 7.532
22 | Cc1cnn(C2CCCN(C(=O)c3ccnc(-n4cncn4)c3)C2)c1 (centres undefined) | -11.26

Row | SMILES | Percent Effect [%]
23 | CCCSc1ncccc1C(=O)NCc1ccc(N(C)C)cc1 | -11.44
24 | CC(c1nc(C(C)(C)C)no1)N1CCN(CC(=O)N2CCOCC2)CC1 (centres undefined) | 7.513
25 | Cl.c1csc(-c2noc(C3CNC3)n2)c1 | 106.9
26 | Cc1nccc(CN2Cc3nccn3CC2c2ccccc2)n1 (centres undefined) | -4.199
27 | N#CC1COCCN1C(=O)c1cccc2cc[nH]c12 (centres undefined) | 15.8
28 | Cc1cc(C2CCCN(C(=O)c3cccnc3)C2)ccn1 (centres undefined) | -13.34
29 | Cc1ccc(-n2nnc(C(=O)NCC3CCCCC3)n2)cc1 | 32.3
30 | Cc1cncc(C2CCN(Cc3ccsc3)CC2)n1 | 41.74
31 | CCCn1ncc(-c2ccnc(NC3CCSC3)n2)c1C (centres undefined) | -4.809
32 | O=C(O)c1ccc(S(=O)(=O)Nc2cnn(CC(F)(F)F)c2)cc1 | 41.5
33 | COCc1nn(Cc2ccc(Cl)s2)c(=O)o1 | -31.25
34 | CCCC(=O)N(CCCN1CCOCC1)c1nc2c(C)c(C)ccc2s1.Cl | 69.7
35 | O=C(NCCC1=CCCCC1)c1cc(-c2ccc(O)cc2)n[nH]1 | 22.09
36 | O=C(NCCCO)Nc1cnc2cc(Cl)ccc2c1O | 81.69
37 | NC(=O)c1cnc(NC2CCN(c3ccccc3)CC2)c(Cl)c1 | 48.08
38 | CC(C)CCNC(=O)c1csc(NC2CC2)n1 | 27.3
39 | CN(C)CC1(O)CCN(C(=O)Cc2ccc3c(c2)CCC3)C1 (centres undefined) | 59.81
40 | CCn1cncc1CNc1ccc(-c2nc(CC(C)C)no2)cn1 | 11.21
41 | Cc1ncc(CNC(=O)Cc2ccsc2)c(C2CCCN2C)n1 (centres undefined) | 11.73
42 | N#Cc1ncn(CCC(=O)Nc2ccc(Cl)cc2F)n1 | 105.4
43 | COC(=O)CCC(=O)N(Cc1ccc2cc[nH]c2c1)C1CC1 | 90.28
44 | COc1ccc(Br)c(NC(=O)NCc2ncnn2C)c1 | -5.732

Row | SMILES | Percent Effect [%]
45 | OCc1ccc(Cl)c(NCc2cccnc2)c1 | -14.09
46 | Cl.Cl.O=C(CN1CCN(CC(O)C2CC2)CC1)NCc1ccc(F)cc1 (centres undefined) | 12.18
47 | CCOCCNc1nc(C2CCCC2)nc2c1cnn2C | 15.61
48 | CN1CCCC(c2cccc(-c3cccc(C(F)(F)F)c3)n2)C1 (centres undefined) | 30.4
49 | Cc1cc(N(C)CC2COc3ccccc3O2)nc(C)n1 (centres undefined) | 22.34
50 | COCCC(=O)N1CCC(c2cncc(Oc3cccnc3)n2)CC1 | -4.018
51 | Cc1cc(=O)n2ncnc2n1CC(O)c1cc(F)ccc1F (centres undefined) | -70.76
52 | CN(Cc1nc2ccccc2o1)CC1CCCN1c1cccnn1 (centres undefined) | -25.78
53 | O=C(N[C@H]1CN(c2ccncc2)C[C@@H]1C1CC1)C1CCOCC1 | 6.471
54 | Cc1ccc(C2(CN3CCN(Cc4cncn4C)CC3)CC2)cc1.Cl | -21.08
55 | CC[C@H]1CN(C(=O)c2cccc(-n3cnnc3)n2)CC[C@@]1(C)O | -27.2
56 | Cc1cc(CN2CCN(CC3CC3)[C@@H]3CS(=O)(=O)C[C@@H]32)ccc1F | -1.418
57 | COc1cc(CN2CCN(c3cccc(OC)c3)C(=O)C2)cc(OC)c1 | 8.627
58 | CSc1[nH]c(=O)c(C(=O)N2CCCC2C2CCCC2)cc1C#N (centres undefined) | 65.7
59 | Cc1nc([C@@H]2C[C@@H]3CCN(C(=O)Cc4ccsc4)C[C@H]3O2)no1 | -0.3005
60 | COc1ccccc1C1(CNc2nnc(C)c(C)c2C#N)CCCC1 | 86.76
61 | O=C(c1cc(C2CC2)on1)N1C[C@H]2CC[C@](O)(c3ccc(F)cc3)[C@H]2C1 | 6.085
62 | NC(=O)C(NC(=O)COC1CCCCC1)c1ccccc1 (centres undefined) | 22.67
63 | CC(Cn1cncc1-c1cnn(Cc2ccccc2)c1)N1CCCCC1.Cl (centres undefined) | 58.13
64 | CCCN(C(=O)c1ccncc1)c1nc2c(s1)CCc1c-2cnn1C | 54

Source: ChEMBL document CHEMBL3988442, “University of Dundee, Small-Polar-MMV Screening Library” (2021)
